According to PubChem BioAssay (Tox21):
Unmarked numbers belong to inactive results. Results filed as inconclusive are left out. Where a call stands in place of a potency, no number is given. The source made the active and inactive calls. Unless noted, the call rests on the fitted dose curve; in most records, active means well fitted curve in the direction sought with a large enough effect in the repeat runs; inconclusive means weak or mixed curves; inactive means no such curve, though single readings can be large; an effect the other way counts as inactive or inconclusive.

Key:
[1] = qHTS assay to identify small molecule agonists of the estrogen receptor alpha (ER-alpha) signaling pathway in the presence of an antagonist - cell viability counter screen (AID 1259386);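 further: cells exposed to compounds for 22 h at 37 °C before the viability read; nearly all actives have a fitted effect of over 30% in size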; further: potency means the concentration at half of the fitted maximal effect
Method in brief: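 Cytotoxicity was measured in parallel with the ERE-luciferase agonist screen, in the same wells. The cells were VM7Luc4E2, which endogenously express ER-alpha, and treatment was with compounds plus 10.0nM ICI-182,780 for 22hr.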

[2] = target: Progesterone receptor (Homo sapiens) (UniProt P06401); test: qHTS assay to identify small molecule agonists of the progesterone receptor (PR) signaling pathway (AID 1346784; calls by dose curve; further: nearly all actives have a fitted effect of over 30% in size)
Sequence of Progesterone receptor (Homo sapiens) (P06401 whole entry, looked up): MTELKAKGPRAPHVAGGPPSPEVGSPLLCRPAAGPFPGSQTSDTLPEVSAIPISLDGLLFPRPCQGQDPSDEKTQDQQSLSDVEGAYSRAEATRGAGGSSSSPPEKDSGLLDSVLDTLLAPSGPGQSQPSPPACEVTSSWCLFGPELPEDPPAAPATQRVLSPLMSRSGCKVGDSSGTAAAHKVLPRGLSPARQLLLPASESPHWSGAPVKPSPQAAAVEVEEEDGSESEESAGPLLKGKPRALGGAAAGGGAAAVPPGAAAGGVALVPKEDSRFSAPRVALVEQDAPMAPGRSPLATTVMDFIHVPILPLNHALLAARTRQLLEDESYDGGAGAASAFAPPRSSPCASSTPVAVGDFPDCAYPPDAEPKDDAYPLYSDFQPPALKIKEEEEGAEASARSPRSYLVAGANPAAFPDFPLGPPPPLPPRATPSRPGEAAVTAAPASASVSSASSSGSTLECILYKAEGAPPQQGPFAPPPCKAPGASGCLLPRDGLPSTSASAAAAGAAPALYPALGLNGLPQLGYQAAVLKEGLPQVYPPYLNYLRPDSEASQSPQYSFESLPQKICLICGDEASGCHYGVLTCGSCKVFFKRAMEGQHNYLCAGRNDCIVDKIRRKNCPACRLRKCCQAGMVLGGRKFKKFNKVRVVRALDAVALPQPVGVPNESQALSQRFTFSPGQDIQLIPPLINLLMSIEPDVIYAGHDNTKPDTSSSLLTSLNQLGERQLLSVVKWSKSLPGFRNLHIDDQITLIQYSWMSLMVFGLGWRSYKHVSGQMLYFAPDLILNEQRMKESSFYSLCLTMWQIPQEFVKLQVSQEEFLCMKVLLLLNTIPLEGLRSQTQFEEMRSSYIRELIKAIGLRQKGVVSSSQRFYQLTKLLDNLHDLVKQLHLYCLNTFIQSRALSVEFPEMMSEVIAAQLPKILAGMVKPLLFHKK
Method in brief: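 PR-UAS-bla HEK 293T cells (beta-lactamase reporter under UAS) in 2% charcoal-stripped FBS, dosed with 23 nL compound after 6 hr, incubated 16hr at 37C. LiveBLAzer B/G FRET substrate added, fluorescence read after 2 hours.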

[3] = target: Progesterone receptor (Homo sapiens) (UniProt P06401); test: qHTS assay to identify small molecule antagonists of the progesterone receptor (PR) signaling pathway (AID 1346795; active means well fitted inhibition curve with a large enough effect in the signal ratio in the repeat runs, not every such curve was filed as active; the % refers to the signal ratio; further: potency means the concentration at half of the fitted maximal effect)
Method in brief: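 PR-UAS-bla HEK293T cells with beta-lactamase reporter under UAS control, in 2% charcoal-stripped FBS, treated with compounds plus 1 nM promegestone (R5020, final) for 16 hr at 37C. Read-out: FRET beta-lactamase substrate fluorescence after 2 hr at room temperature.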

[4] = qHTS assay to identify small molecule agonists of the progesterone receptor (PR) signaling pathway - cell viability counter screen (AID 1346799; calls by dose curve; further: nearly all actives have a fitted effect of over 45% in size)
Method in brief: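 Counter screen in the PR-UAS-bla HEK293T wells (2% charcoal-stripped FBS, 16 h compound exposure at 37 C) after the bla read. CellTiter-Glo added, 30 min at room temperature, luminescence read as cell viability.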

[5] = qHTS assay to identify small molecule antagonists of the TGF-beta/Smad signaling pathway - cell viability counter screen (AID 1346824); further: nearly all actives have a fitted effect of over 50% in size
Method in brief: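 SBE-bla HEK 293T cells, incubated overnight, then compound plus 0.25 ng/mL TGF-beta1 (stock added) for 5 hr at 37 C. Viability was read in the same wells by CellTiter-Glo luminescence after 30 min at room temperature.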

[6] = qHTS assay to identify small molecule agonists of the TGF-beta/Smad signaling pathway - cell viability counter screen (AID 1346829); further: top concentration of the series differs between compounds; nearly all actives have a fitted effect of over 45% in size
Method in brief: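 CellTiter-Glo luminescence readout; SBE-bla HEK 293T cells, overnight plating, compound 5 hr at 37 C/5% CO2, then bla substrate 2 hr RT, then CellTiter-Glo 30 min RT.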

[7] = target: Thyrotropin-releasing hormone receptor (Homo sapiens) (UniProt P34981); test: qHTS assay to identify small molecule antagonists of the thyrotropin-releasing hormone receptor (TRHR) signaling pathway (AID 1346877; active means well fitted inhibition curve with a large enough effect in the repeat runs, not every such curve was filed as active; further: series mostly up to about 51 µM)
Sequence of Thyrotropin-releasing hormone receptor (Homo sapiens) (P34981 whole entry, looked up): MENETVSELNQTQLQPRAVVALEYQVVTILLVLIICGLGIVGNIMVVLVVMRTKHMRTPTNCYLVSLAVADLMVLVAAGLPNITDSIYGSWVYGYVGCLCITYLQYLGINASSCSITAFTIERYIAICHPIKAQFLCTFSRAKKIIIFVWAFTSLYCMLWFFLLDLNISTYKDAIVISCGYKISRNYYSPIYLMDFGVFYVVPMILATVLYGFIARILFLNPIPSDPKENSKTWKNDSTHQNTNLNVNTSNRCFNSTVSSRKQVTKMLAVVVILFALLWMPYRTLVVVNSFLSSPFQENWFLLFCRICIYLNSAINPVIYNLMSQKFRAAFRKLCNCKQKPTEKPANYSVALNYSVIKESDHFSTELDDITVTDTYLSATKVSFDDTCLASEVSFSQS
Method in brief: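 Antagonism is measured as suppression of the calcium response to 1 nM TRH in TRHR-HEK293 cells that have been dye-loaded for 2 h at 37 °C after overnight plating. Each compound is tested at 15 concentrations in triplicate.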

[8] = target: Thyrotropin-releasing hormone receptor (Homo sapiens) (UniProt P34981); test: qHTS assay to identify small molecule agonists of the thyrotropin-releasing hormone receptor (TRHR) signaling pathway (AID 1346891; calls by dose curve; further: series mostly up to about 58 µM)
Method in brief: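 HEK293 cells expressing TRHR plated 18 h at 37 C/5% CO2, calcium dye-loaded 2 h at 37 C, then compound added (agonist mode); kinetic calcium fluorescence read 3 min at 1 s intervals; 15 concentrations in triplicate.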

[9] = Caspase-3/7 induction in HepG2 cells by small molecules, qHTS assay (AID 1346978); further: nearly all actives have a fitted effect of over 15% in size
Method in brief: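 Wild-type HepG2 cells, 2,000/well, settled 5 hr at 37 C and 5% CO2, then compound-treated for 17 hr; caspase-3/7 activity read by luminescent Caspase-Glo 3/7 after 30 min at room temperature.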

[10] = Caspase-3/7 induction in CHO-K1 cells by small molecules, qHTS cell viability counter screen (AID 1346979); further: nearly all actives have a fitted effect of over 35% in size; further: potency means the concentration at half of the fitted maximal effect
Method in brief: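 Wild-type CHO-K1 cells (1,500/well) treated with compound after 5 h plating; after 16 h at 37C, viability read as CellTiter-Fluor fluorescence following 1 h reagent incubation, in the same wells as the caspase read.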

[11] = Caspase-3/7 induction in HepG2 cells by small molecules, qHTS cell viability counter screen (AID 1346981); further: nearly all actives have a fitted effect of over 30% in size; further: potency means the concentration at half of the fitted maximal effect
Method in brief: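 Cell viability is measured as a cytotoxicity counter screen alongside the Caspase-Glo 3/7 readout in identical wells. Wild-type HepG2 cells are treated with test compounds for 16 hr at 37 C before CellTiter-Fluor addition and a 1-hr incubation.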

[12] = qHTS assay to identify small molecule antagonists of the progesterone receptor (PR) signaling pathway - cell viability counter screen (AID 1346798); further: series mostly up to about 92 µM; nearly all actives have a fitted effect of over 50% in size
Method in brief: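 PR-UAS-bla HEK293T cells, 3,000/well in 2% charcoal-stripped FBS medium, dosed with compounds plus R5020 agonist and incubated 16 h at 37C. Viability then measured in the same wells by CellTiter-Glo luminescence after 30 min at RT.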

[13] = qHTS assay to identify small molecule agonists of the TGF-beta/Smad signaling pathway (AID 1346859; active means well fitted activation curve with a large enough effect in the signal ratio in the repeat runs, not every such curve was filed as active; the % refers to the signal ratio; further: series mostly up to about 77 µM)
Method in brief: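 SBE-bla HEK293T cells plated overnight, then compound exposure for 5 h at 37 C. Beta-lactamase reporter read with LiveBLAzer B/G FRET substrate after 2 h at room temperature, fluorescence at 405 nm excitation, 460/530 nm emission.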

[14] = Human pregnane X receptor (PXR) small molecule agonists, qHTS cell viability counter screen (AID 1346977); further: nearly all actives have a fitted effect of over 50% in size; further: potency means the concentration at half of the fitted maximal effect
Method in brief: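 PXR-Luc HepG2 cells (2,000/well, 5% charcoal-stripped FBS) preincubated 5 hr, then exposed to compounds 24 hr at 37 C. Viability read in the same wells by CellTiter-Fluor fluorescence, reagent added at 23 hr, 1 hr incubation.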

[15] = Caspase-3/7 induction in CHO-K1 cells by small molecules, qHTS assay (AID 1346980); further: nearly all actives have a fitted effect of over 15% in size
Method in brief: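 Wild-type CHO-K1 cells exposed to compounds for 17hr at 37 C, 5% CO2. Caspase-3/7 activity then measured by Caspase-Glo 3/7 luminescence after 30min at room temperature.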

[16] = target: Nuclear receptor subfamily 1 group I member 2 (Homo sapiens) (UniProt O75469); test: Human pregnane X receptor (PXR) small molecule agonists, qHTS assay (AID 1346982); further: nearly all actives have a fitted effect of over 35% in size; further: potency means the concentration at half of the fitted maximal effect
Sequence of Nuclear receptor subfamily 1 group I member 2 (Homo sapiens) (O75469 whole entry, looked up): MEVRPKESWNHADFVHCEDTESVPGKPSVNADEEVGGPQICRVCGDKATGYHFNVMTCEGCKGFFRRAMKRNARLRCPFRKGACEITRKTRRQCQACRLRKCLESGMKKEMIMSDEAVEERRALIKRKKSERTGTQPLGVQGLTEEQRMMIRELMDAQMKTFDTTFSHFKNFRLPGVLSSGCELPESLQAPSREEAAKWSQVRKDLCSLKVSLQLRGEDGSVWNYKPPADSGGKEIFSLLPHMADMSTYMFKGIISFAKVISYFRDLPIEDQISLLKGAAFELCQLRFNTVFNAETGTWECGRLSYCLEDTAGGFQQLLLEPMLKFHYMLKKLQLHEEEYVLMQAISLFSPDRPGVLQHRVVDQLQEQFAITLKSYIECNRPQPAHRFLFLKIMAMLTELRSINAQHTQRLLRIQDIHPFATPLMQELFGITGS
Method in brief: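 Cells: HepG2 stably carrying PXR-Luc. Medium held 5% charcoal-stripped FBS. Compounds in DMSO added after 5 hr plating, incubated 24 hr, then luminescence quantified with ONE-Glo.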

[17] = target: Nuclear receptor subfamily 1 group I member 2 (Rattus norvegicus) (UniProt Q9R1A7); test: Rat pregnane X receptor (rPXR) activation by small molecules, qHTS assay (AID 1346983); settings: rPXR luciferase reporter cells, One-Glo luminescence, 24 h; max activation: hits give high values; further: nearly all actives have a fitted effect of over 20% in size
Sequence of Nuclear receptor subfamily 1 group I member 2 (Rattus norvegicus) (Q9R1A7 whole entry, looked up): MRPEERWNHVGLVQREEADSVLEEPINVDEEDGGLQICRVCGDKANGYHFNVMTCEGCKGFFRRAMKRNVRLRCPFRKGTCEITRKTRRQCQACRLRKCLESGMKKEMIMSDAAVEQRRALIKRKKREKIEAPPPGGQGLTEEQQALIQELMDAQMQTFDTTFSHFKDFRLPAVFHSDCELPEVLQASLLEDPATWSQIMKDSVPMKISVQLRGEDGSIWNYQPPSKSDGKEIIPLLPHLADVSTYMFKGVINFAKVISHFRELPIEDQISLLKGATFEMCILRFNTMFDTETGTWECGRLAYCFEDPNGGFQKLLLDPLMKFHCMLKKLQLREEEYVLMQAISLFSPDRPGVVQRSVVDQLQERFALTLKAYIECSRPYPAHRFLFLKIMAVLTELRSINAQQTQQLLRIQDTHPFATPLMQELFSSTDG
Method in brief: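 Cell-based rPXR activation assay: rPXR cells, 2,000 per well, rested 5hr at 37 C, then exposed to compounds in DMSO for 24 hr at 37 C. Luciferase activity read by One-Glo luminescence after 30 min at room temperature.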

[18] = target: Nuclear receptor subfamily 1 group I member 2 (Homo sapiens) (UniProt O75469); test: CYP3A4 induction through human pregnane X receptor (PXR) by small molecules, qHTS assay (AID 1346984); further: nearly all actives have a fitted effect of over 40% in size
Method in brief: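 Quantitative HTS in DPX-2 cells, i.e. HepG2 transfected with PXR response element and CYP3A4-promoter luciferase. Compounds in DMSO incubated 24hr at 37C; then P450-Glo CYP3A4 substrate, 3uM final, 3hr; One-Glo luminescence.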

[19] = target: Nuclear receptor subfamily 1 group I member 2 (Homo sapiens) (UniProt O75469); test: Human pregnane X receptor (PXR) activation by small molecules, qHTS assay (AID 1346985); further: nearly all actives have a fitted effect of over 40% in size
Method in brief: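 DPX-2 cells (HepG2 co-transfected with a PXR response element and a CYP3A4-promoter luciferase construct) were seeded at 2,000 per well, rested 5 hr at 37C, then exposed to DMSO-dissolved compounds for 24 hr. Activation was read as luciferase luminescence.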

Compound | Potency [1] | Potency [2] | Potency [3] | Potency [4] | Potency [5] | Potency [6] | Potency [7] | Potency [8] | Potency [9] | Potency [10] | Potency [11] | Potency [12] | outcome [13] | Potency [14] | Potency [15] | Potency [16] | max activation [17] [%] | Potency [18] | Potency [19]
CCOC(=O)COc1cc(-c2nn(C)c(OC(F)F)c2Cl)c(F)cc1Cl | inactive | inactive | inactive | inactive | inactive | inactive | inactive | inactive | inactive | inactive | inactive | – | – | – | – | – | – | – | –
Nc1ccc(N=Nc2ccc(-c3ccc(N=Nc4c(S(=O)(=O)O)cc5cc(S(=O)(=O)O)c(N=Nc6ccccc6)c(O)c5c4N)cc3)cc2)c(N)c1 | 15.7 µM (active) | inactive | inactive | inactive | inactive | inactive | – | – | inactive | 17.6 µM (active) | 19.7 µM (active) | inactive | inactive | 17.6 µM (active) | inactive | – | – | – | –
COCC(C)N(C(=O)CCl)c1c(C)csc1C (stereo not drawn) | inactive | inactive | 54.5 µM (active) | – | inactive | inactive | inactive | inactive | inactive | – | inactive | – | inactive | inactive | inactive | inactive | -3.61 | inactive | inactive
COc1c(C(C)(C)C)cc([N+](=O)[O-])c(C)c1[N+](=O)[O-] | inactive | inactive | inactive | inactive | inactive | inactive | – | – | inactive | – | inactive | inactive | inactive | inactive | inactive | 9.61 µM (active) | – | – | –
